# According to the supplement of paper PMC8728848:
# The entries come from a sample that favours the strongest signals as a whole.
# Assays:
# Assay in all cases: glycan array binding signal (z-score within array); higher = stronger binding
# Details in all cases: glycan notation: IUPAC condensed, linker removed
# [1] = biological target: GalNAc(b1-3)Gal
# Procedure, shortened: (§1)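 Glycan array binding is given as a within-array Z-score, which can be read as non-binding when negative. The arrays, 3228 of them, came from the Consortium for Functional Glycomics database and were retained only where the protein sequence was available. Z-scores were averaged across arrays of the same protein sequence at different concentrations or buffers and across linkers.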
# [2] = biological target: GalNAc6S(b1-4)GlcNAc
# Procedure, shortened: as §1
# [3] = biological target: Glc(b1-6)Glc
# Procedure, shortened: as §1
# [4] = biological target: GlcNAc(a1-4)Gal(b1-3)GlcNAc
# Procedure, shortened: as §1
# [5] = biological target: GlcNAc(b1-2)Man(a1-3)[GlcNAc(b1-2)Man(a1-6)]Man(b1-4)GlcNAc(b1-4)[Fuc(a1-6)]GlcNAc
# Procedure, shortened: as §1
# [6] = biological target: GlcNAc(b1-3)Gal(b1-4)GlcNAc(b1-2)[GlcNAc(b1-3)Gal(b1-4)GlcNAc(b1-6)]Man(a1-6)[GlcNAc(b1-3)Gal(b1-4)GlcNAc(b1-2)Man(a1-3)]Man(b1-4)GlcNAc(b1-4)GlcNAc
# Procedure, shortened: as §1
# [7] = biological target: GlcNAc(b1-3)Gal(b1-4)GlcNAc(b1-3)Gal(b1-4)GlcNAc(b1-2)Man(a1-3)[GlcNAc(b1-3)Gal(b1-4)GlcNAc(b1-3)Gal(b1-4)GlcNAc(b1-2)Man(a1-6)]Man(b1-4)GlcNAc(b1-4)GlcNAc
# Procedure, shortened: as §1
# [8] = biological target: GlcNAc(b1-3)Gal(b1-4)GlcNAc(b1-3)Gal(b1-4)GlcNAc(b1-3)Gal(b1-4)GlcNAc(b1-2)Man(a1-3)[GlcNAc(b1-3)Gal(b1-4)GlcNAc(b1-3)Gal(b1-4)GlcNAc(b1-3)Gal(b1-4)GlcNAc(b1-2)Man(a1-6)]Man(b1-4)GlcNAc(b1-4)[Fuc(a1-6)]GlcNAc
# Procedure, shortened: as §1
# [9] = biological target: GlcNAc(b1-3)Gal(b1-4)GlcNAc(b1-3)Gal(b1-4)GlcNAc(b1-3)Gal(b1-4)GlcNAc(b1-3)Gal(b1-4)GlcNAc(b1-2)Man(a1-3)[GlcNAc(b1-3)Gal(b1-4)GlcNAc(b1-3)Gal(b1-4)GlcNAc(b1-3)Gal(b1-4)GlcNAc(b1-3)Gal(b1-4)GlcNAc(b1-2)Man(a1-6)]Man(b1-4)GlcNAc(b1-4)[Fuc(a1-6)]GlcNAc
# Procedure, shortened: as §1
# [10] = biological target: GlcNAc(b1-3)[GlcNAc(b1-6)]Gal(b1-4)GlcNAc
# Procedure, shortened: as §1
# [11] = biological target: GlcNAc(b1-6)GalNAc
# Procedure, shortened: as §1
# [12] = biological target: GlcNAc6S(b1-3)Gal(b1-4)GlcNAc
# Procedure, shortened: as §1
# [13] = biological target: Man(a1-2)Man(a1-6)[Man(a1-3)]Man(a1-6)[Man(a1-2)Man(a1-2)Man(a1-3)]Man
# Procedure, shortened: as §1
# [14] = biological target: Man(a1-3)[Man(a1-6)]Man
# Procedure, shortened: as §1
# [15] = biological target: Man(a1-3)[Man(a1-6)]Man(a1-6)[Man(a1-2)Man(a1-3)]Man(b1-4)GlcNAc(b1-4)GlcNAc
# Procedure, shortened: as §1
# [16] = biological target: Neu5Ac(a2-3)Gal(b1-3)GlcNAc(b1-2)Man(a1-3)[GlcNAc(b1-4)][Neu5Ac(a2-3)Gal(b1-3)GlcNAc(b1-2)Man(a1-6)]Man(b1-4)GlcNAc(b1-4)GlcNAc
# Procedure, shortened: as §1
# [17] = biological target: Neu5Ac(a2-3)Gal(b1-3)GlcNAc(b1-4)Gal(b1-4)Glc
# Procedure, shortened: as §1
# [18] = biological target: Neu5Ac(a2-3)Gal(b1-3)[Neu5Ac(a2-6)]GlcNAc(b1-3)[Fuc(a1-3)[Gal(b1-4)]GlcNAc(b1-6)]Gal(b1-4)Glc
# Procedure, shortened: as §1
# [19] = biological target: Neu5Ac(a2-3)Gal(b1-4)GlcNAc(b1-2)[Neu5Ac(a2-3)Gal(b1-4)GlcNAc(b1-6)]Man(a1-6)[Neu5Ac(a2-3)Gal(b1-4)GlcNAc(b1-2)Man(a1-3)]Man(b1-4)GlcNAc(b1-4)GlcNAc
# Procedure, shortened: as §1
# [20] = biological target: Neu5Ac(a2-3)Gal(b1-4)GlcNAc(b1-3)Gal(b1-4)GlcNAc(b1-2)Man(a1-3)[Neu5Ac(a2-3)Gal(b1-4)GlcNAc(b1-3)Gal(b1-4)GlcNAc(b1-2)Man(a1-6)]Man(b1-4)GlcNAc(b1-4)GlcNAc
# Procedure, shortened: as §1
# [21] = biological target: Neu5Ac(a2-3)Gal(b1-4)GlcNAc(b1-3)Gal(b1-4)GlcNAc(b1-3)Gal(b1-4)GlcNAc(b1-2)Man(a1-3)[Neu5Ac(a2-3)Gal(b1-4)GlcNAc(b1-3)Gal(b1-4)GlcNAc(b1-3)Gal(b1-4)GlcNAc(b1-2)Man(a1-6)]GalNAc
# Procedure, shortened: as §1
# [22] = biological target: Neu5Ac(a2-3)Gal(b1-4)GlcNAc(b1-3)Gal(b1-4)GlcNAc(b1-3)GalNAc
# Procedure, shortened: as §1
# [23] = biological target: Neu5Ac(a2-3)Gal6S(b1-4)[Fuc(a1-3)]GlcNAc
# Procedure, shortened: as §1
# [24] = biological target: Neu5Ac(a2-6)Gal(b1-4)GlcNAc(b1-2)Man(a1-3)[Gal(b1-4)GlcNAc(b1-2)Man(a1-6)]Man(b1-4)GlcNAc(b1-4)GlcNAc
# Procedure, shortened: as §1
# [25] = biological target: Neu5Ac(a2-6)Gal(b1-4)GlcNAc(b1-2)Man(a1-3)[GlcNAc(b1-2)Man(a1-6)]Man(b1-4)GlcNAc(b1-4)GlcNAc
# Procedure, shortened: as §1
# [26] = biological target: Neu5Ac(a2-6)Gal(b1-4)GlcNAc(b1-3)Gal(b1-4)GlcNAc(b1-3)Gal(b1-4)GlcNAc(b1-2)Man(a1-3)[Neu5Ac(a2-6)Gal(b1-4)GlcNAc(b1-3)Gal(b1-4)GlcNAc(b1-3)Gal(b1-4)GlcNAc(b1-2)Man(a1-6)]GalNAc
# Procedure, shortened: as §1
# [27] = biological target: Neu5Ac(a2-6)Gal(b1-4)GlcNAc(b1-6)[Gal(b1-3)GlcNAc(b1-3)]Gal(b1-4)Glc
# Procedure, shortened: as §1
# [28] = biological target: Neu5Ac(a2-8)Neu5Ac
# Procedure, shortened: as §1
# [29] = biological target: Neu5Ac(a2-8)Neu5Ac(a2-3)[GalNAc(b1-4)]Gal(b1-4)Glc
# Procedure, shortened: as §1
binder,measurement,setting,value
FliC (Clostridium difficile) (protein) MRVNTNVSALIANNQMGRNVNGQSKSMEKLSSGVRIKRAADDAAGLAISEKMRAQIKGLDQAGRNVQDGISVVQTAEGSLEETGNILQRMRTLSLQSANEINNTEEREKIADELTQLKDEIERISSSTEFNGKKLLDGTSSTIRLQVGASYGTNVSGTSNNNNEIKIQLVNTASIMASAGITTASIGSMKAGGTTGTDAAKTMVSSLDAALKSLNSSRAKLGAQQNRLESTQNNLNNTLENVTAAESRIRDTDVASEMVNLSKMNILVQASQSMLAQANQQPQGVLQLLG,glycan array binding signal (z-score),[1],-0.175
same,glycan array binding signal (z-score),[2],0.047
same,glycan array binding signal (z-score),[3],1.72
same,glycan array binding signal (z-score),[4],0.947
same,glycan array binding signal (z-score),[5],0.458
same,glycan array binding signal (z-score),[6],3
same,glycan array binding signal (z-score),[7],0.372
same,glycan array binding signal (z-score),[8],-0.149
same,glycan array binding signal (z-score),[9],-0.369
same,glycan array binding signal (z-score),[10],-0.057
same,glycan array binding signal (z-score),[11],-0.08
same,glycan array binding signal (z-score),[12],0.071
same,glycan array binding signal (z-score),[13],0.153
same,glycan array binding signal (z-score),[14],-0.471
same,glycan array binding signal (z-score),[15],3.18
same,glycan array binding signal (z-score),[16],0.514
same,glycan array binding signal (z-score),[17],0.17
same,glycan array binding signal (z-score),[18],-0.645
same,glycan array binding signal (z-score),[19],-0.275
same,glycan array binding signal (z-score),[20],1.02
same,glycan array binding signal (z-score),[21],6.63
same,glycan array binding signal (z-score),[22],-0.31
same,glycan array binding signal (z-score),[23],-0.433
same,glycan array binding signal (z-score),[24],-0.515
same,glycan array binding signal (z-score),[25],0.511
same,glycan array binding signal (z-score),[26],2.32
same,glycan array binding signal (z-score),[27],-0.577
same,glycan array binding signal (z-score),[28],-0.234
same,glycan array binding signal (z-score),[29],-0.626
